Reference: PubChem BioAssay
The source made the active and inactive calls.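 The calls were made as follows, unless noted: active = superoxide response below 65% of plate, a cut near 3 SD across the whole screen; inactive = the rest.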

How the values were obtained:
[1] = reduced mouse 2C T cell binding to pMHC/ICAM-1 vesicles – MLPCN validation set, flow cytometry, LFA-1/ICAM-1 modulator project, pilot screen (AID 2523;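 active = response below a set limit, under 55% cells CD8-positive and vesicle-bound, and CD8 cells' 90th-percentile brightness under 279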;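 as to vesicle binding response: mean PE anti-B7-1 fluorescence of CD8+ cells relative to row control; 100% = QL9-loaded vesicles with DMSO vehicle in the same plate row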); settings: 2C mouse CD8+ T cells, at 7 µM, stronger effect = lower value; double positive events: measured here: CD8+/vesicle+ event percentage
[2] = biological target: Integrin beta-1 (Homo sapiens) + Integrin alpha-4 (Homo sapiens) (UniProt P13612+P05556); assay: alpha4beta1 integrin LIBS antibody binding reduction – U937 cells, HUTS-21 mAb, flow cytometry, validation set, VLA-4 allosteric modulator project, pilot screen (AID 2674;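 active = inhibition above 50%, about 3 SD of the validation set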;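 also: antibody binding induced by the VLA-4 ligand LDV present at three times its Kd; 0% = LDV ligand with antibody and no compound and 100% = antibody without LDV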); settings: HUTS-21 LIBS mAb binding, at 6.7 µM, stronger effect = higher value, binding induced by LDV ligand
[3] = calorie-restriction mimetic ROS inhibitors, yeast – validation compound set, pilot screen (AID 2706);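 also: yeast exposed to compound for one week at 30 degrees C before staining; 100% = mean of all compound wells on the same plate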; settings: S. cerevisiae aging, superoxide DHE fluorescence; at 10 µM, stronger effect = lower value
[4] = biological target: Beta-adrenergic receptor kinase 1 (Homo sapiens) (UniProt P25098); assay: GRK2 binders displacing RNA aptamer, biochemical, validation, human GRK2, bead flow cytometry (AID 488806;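 active = aptamer binding inhibition above 30%, about 3 SD of noise from non-fluorescent compounds; inactive = inhibition at or below 30%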); settings: bead-bound GRK2, FAM-aptamer displacement, at 10 µM, stronger effect = higher value
[5] = biological target: Beta-2 adrenergic receptor (Homo sapiens) (UniProt P07550); assay: agonist-induced loss of surface beta2AR – cell-based, FAP fluorogen, flow cytometry, validation set, pilot screen (AID 504459;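 active = percent response above 42, roughly 3 SD of non-fluorescent test compounds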;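 also: agonist-driven loss of surface beta2AR via internalization measured by FAP dye flow cytometry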); settings: Am2.2-beta2AR cells, at 10 µM, stronger effect = higher value
[6] = biological target: AP-2 complex subunit beta (Homo sapiens) (UniProt P63010); assay: beta-arrestin/AP2 interaction blockers – biochemical, validation set, GST-AP2 beads, flow cytometry, pilot screen (AID 504541;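 active = inhibition above 54%, about 3 SD of non-fluorescent compounds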;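 also: AP2 carries R879A mutation and is captured from E. coli lysate; bead-bound FITC arrestin peptide fluorescence measuring arrestin peptide binding to AP2; 0% = DMSO wells and 100% = excess unlabeled arrestin peptide control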); settings: FITC arrestin peptide, at 10 µM, stronger effect = higher value, AP2 beta2 appendage fragment, R879A mutant
[7] = cytosolic pH regulators acting via V-ATPase – S. cerevisiae, pHLuorin, HTS validation (AID 504600; in the data active = response above about 15%;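 also: plate controls were DMSO for no effect and reference compound for full effect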); settings: V-ATPase proton transport, at 10 µM, stronger effect = higher value
[8] = test system: anti-desmoglein-3 scFv antibody binding to human DSG3; assay: blockers of pathogenic pemphigus antibody–desmoglein-3 binding – biochemical, validation compound set, bead-based, flow cytometry, pilot screen (AID 588368;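 active = binding below the plate cutoff, the plate median minus 3 SD, with a reading above zero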;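 also: signal is the median channel fluorescence of bead-bound GFP antibody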); settings: Protein G beads, DSG3-Fc, scFv-GFP binding, at 10 µM, stronger effect = lower value
[9] = Nile Red efflux blockade in pump-expressing yeast – validation compound set, multiplex, phenotypic, pilot screen (AID 588506;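 active = efflux inhibition above 0.42, the validation set average plus 4 SD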;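 also: Nile Red retained in cells so higher fluorescence means more efflux inhibition; 0 = negative control wells and 1 = enniatin B 25 µM full block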); settings: S. cerevisiae pump-expressing triplex, Nile Red efflux flow cytometry; at 10 µM; stronger effect = higher value; the pumps come from Candida albicans
[10] = biological target: ATP-binding cassette sub-family B member 6 (Homo sapiens) (UniProt Q9NP58); assay: blockers of ABCB6-driven porphyrin uptake – K562-ABCB6 cells, flow cytometry, validation set, pilot screen (AID 588550;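 active = inhibition above the screen-wide mean plus 3 SD, about 51%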;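 also: 0% = DMSO wells and 100% = benzethonium chloride 70 µM positive control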); settings: K562-ABCB6 porphyrin accumulation, 1 h, at 10 µM, stronger effect = higher value
[11] = AML differentiation inducers, ER-HoxA9 marrow cells – cell-based, GFP/MAC1 double positive, flow cytometry, validation set, primary screen (AID 588685;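 active = differentiation response of at least 50%, scaled between solvent and reference control, from cells with both markers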;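 also: compound exposure lasts four days before antibody staining and flow analysis; 0% = DMSO wells and 100% = 5 µM fulvestrant positive control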); settings: stronger effect = higher value, normalized: vehicle 0, fulvestrant 100

Sequence of AP-2 complex subunit beta (Homo sapiens) (P63010 whole entry, looked up, the tested form may be a part, one chain of several): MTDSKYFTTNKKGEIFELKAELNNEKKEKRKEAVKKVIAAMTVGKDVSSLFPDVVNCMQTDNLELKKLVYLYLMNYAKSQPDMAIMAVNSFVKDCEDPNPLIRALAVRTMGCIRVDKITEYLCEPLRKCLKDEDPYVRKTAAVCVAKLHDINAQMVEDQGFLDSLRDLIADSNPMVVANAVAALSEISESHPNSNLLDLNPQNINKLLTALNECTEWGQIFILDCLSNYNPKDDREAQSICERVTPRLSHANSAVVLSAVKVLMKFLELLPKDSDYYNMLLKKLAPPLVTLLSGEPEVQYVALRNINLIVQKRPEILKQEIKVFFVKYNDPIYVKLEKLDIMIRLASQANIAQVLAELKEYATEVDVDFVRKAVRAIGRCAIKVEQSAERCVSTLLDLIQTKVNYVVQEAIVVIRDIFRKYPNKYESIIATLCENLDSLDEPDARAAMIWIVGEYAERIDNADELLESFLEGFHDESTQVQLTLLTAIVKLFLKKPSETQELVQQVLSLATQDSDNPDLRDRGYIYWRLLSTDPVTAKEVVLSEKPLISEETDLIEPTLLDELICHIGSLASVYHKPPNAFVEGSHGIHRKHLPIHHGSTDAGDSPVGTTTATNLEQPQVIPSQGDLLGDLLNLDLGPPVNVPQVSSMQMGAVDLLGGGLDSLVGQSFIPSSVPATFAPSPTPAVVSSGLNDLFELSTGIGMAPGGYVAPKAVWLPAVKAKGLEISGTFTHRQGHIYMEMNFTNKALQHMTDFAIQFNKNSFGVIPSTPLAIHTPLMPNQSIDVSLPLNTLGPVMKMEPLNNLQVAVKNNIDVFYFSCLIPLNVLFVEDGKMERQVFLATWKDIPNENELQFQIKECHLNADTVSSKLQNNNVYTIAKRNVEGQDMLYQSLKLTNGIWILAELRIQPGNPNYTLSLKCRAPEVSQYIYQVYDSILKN
Sequence of Beta-2 adrenergic receptor (Homo sapiens) (P07550 whole entry, looked up): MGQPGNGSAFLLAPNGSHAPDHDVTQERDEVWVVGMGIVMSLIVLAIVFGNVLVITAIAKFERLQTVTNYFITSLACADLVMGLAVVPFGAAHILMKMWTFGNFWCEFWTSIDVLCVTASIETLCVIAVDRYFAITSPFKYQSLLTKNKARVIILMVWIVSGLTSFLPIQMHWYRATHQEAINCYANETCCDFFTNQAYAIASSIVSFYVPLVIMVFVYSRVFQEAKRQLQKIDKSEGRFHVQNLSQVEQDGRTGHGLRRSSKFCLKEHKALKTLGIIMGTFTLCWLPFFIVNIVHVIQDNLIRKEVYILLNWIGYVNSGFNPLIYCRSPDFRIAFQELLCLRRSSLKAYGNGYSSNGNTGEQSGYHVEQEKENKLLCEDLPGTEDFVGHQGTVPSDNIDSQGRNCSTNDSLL
Sequence of Integrin beta-1 (Homo sapiens) + Integrin alpha-4 (Homo sapiens) (P05556 whole entry, looked up): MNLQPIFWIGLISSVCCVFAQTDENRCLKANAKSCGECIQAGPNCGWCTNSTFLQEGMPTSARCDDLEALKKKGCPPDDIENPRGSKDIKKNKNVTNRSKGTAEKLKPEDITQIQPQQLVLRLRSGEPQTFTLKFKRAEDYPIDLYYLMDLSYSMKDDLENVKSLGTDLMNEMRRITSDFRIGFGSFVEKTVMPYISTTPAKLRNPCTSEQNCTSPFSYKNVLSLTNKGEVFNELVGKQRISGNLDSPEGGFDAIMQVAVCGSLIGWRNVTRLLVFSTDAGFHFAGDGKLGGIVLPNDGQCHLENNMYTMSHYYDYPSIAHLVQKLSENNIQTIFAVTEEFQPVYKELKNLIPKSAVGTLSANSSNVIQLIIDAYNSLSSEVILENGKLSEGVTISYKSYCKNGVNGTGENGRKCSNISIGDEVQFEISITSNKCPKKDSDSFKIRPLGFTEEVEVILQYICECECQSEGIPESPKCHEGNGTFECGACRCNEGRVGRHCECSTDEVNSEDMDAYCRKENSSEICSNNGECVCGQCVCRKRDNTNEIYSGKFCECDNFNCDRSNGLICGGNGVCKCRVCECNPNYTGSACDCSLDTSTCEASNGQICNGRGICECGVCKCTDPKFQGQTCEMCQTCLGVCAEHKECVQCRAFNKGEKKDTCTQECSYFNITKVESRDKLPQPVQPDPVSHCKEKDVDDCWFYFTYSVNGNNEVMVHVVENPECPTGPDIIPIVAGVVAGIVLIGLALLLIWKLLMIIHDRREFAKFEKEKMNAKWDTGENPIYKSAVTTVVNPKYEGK
Sequence of Integrin beta-1 (Homo sapiens) + Integrin alpha-4 (Homo sapiens) (P13612 whole entry, looked up): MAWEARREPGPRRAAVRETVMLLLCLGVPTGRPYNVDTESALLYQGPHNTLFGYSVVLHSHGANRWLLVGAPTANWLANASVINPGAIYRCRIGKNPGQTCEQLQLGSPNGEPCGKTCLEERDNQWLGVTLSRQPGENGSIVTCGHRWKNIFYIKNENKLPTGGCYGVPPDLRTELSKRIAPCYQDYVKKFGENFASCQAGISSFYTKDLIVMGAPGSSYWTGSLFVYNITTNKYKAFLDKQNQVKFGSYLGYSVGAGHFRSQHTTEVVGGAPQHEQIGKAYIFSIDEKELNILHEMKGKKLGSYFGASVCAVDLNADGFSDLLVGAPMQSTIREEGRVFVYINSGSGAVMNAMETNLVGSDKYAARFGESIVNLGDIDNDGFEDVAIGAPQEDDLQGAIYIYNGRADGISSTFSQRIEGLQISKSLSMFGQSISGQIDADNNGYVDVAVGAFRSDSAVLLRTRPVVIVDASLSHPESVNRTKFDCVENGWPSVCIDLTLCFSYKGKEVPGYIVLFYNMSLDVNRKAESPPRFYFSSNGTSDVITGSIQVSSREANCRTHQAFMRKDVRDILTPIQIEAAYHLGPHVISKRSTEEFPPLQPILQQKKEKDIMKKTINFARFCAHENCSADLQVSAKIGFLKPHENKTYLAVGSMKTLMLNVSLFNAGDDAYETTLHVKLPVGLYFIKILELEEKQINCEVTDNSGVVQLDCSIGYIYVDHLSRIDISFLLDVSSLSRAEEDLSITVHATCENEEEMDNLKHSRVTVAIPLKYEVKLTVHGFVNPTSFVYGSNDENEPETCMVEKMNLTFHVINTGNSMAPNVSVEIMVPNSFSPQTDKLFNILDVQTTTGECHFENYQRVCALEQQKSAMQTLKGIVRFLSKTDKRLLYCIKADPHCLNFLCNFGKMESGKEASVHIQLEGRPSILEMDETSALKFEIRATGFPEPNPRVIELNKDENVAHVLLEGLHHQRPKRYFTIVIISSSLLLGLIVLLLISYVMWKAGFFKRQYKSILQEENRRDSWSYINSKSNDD
Sequence of Beta-adrenergic receptor kinase 1 (Homo sapiens) (P25098 whole entry, looked up): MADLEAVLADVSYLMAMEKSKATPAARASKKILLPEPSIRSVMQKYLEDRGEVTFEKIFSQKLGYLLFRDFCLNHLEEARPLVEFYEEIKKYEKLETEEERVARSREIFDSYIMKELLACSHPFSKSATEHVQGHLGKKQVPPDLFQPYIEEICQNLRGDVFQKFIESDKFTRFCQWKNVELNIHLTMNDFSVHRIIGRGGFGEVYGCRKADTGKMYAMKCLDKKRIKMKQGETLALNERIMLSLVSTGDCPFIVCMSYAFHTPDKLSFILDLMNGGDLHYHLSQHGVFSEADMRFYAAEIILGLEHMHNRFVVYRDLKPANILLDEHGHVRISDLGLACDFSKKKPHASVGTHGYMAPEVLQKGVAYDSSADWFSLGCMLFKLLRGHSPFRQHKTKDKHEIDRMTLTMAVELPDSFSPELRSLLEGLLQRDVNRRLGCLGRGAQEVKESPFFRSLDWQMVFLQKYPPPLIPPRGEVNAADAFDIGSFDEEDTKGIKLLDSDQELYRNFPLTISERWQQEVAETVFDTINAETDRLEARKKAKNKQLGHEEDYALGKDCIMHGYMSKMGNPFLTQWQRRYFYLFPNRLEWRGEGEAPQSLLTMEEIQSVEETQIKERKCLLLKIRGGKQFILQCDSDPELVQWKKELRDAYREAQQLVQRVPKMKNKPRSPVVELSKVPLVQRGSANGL
Sequence of ATP-binding cassette sub-family B member 6 (Homo sapiens) (Q9NP58 whole entry, looked up): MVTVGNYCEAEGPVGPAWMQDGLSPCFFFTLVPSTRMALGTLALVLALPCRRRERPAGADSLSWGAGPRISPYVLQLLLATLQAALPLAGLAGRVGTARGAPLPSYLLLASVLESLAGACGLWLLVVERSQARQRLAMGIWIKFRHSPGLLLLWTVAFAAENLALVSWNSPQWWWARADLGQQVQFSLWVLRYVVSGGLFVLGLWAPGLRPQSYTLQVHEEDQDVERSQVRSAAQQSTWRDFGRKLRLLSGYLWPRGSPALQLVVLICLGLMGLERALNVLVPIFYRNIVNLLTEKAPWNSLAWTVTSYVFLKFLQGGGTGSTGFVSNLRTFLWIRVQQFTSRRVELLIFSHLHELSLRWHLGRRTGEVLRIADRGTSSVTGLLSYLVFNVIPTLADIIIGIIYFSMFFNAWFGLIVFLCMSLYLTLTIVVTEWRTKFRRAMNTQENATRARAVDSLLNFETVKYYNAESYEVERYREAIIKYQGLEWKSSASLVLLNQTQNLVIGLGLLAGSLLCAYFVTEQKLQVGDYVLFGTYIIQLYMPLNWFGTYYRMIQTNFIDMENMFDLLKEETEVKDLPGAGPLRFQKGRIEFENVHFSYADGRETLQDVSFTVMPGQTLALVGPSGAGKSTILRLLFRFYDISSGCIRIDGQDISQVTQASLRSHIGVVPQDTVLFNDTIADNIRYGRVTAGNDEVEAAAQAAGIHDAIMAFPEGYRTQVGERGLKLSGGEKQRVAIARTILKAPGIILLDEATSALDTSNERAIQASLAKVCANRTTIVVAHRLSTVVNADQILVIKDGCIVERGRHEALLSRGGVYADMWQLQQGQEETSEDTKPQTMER

SMILES	double positive events [1] [%]	vesicle binding response [1]	inhibition [2]	superoxide response (% of plate) [3]	aptamer binding inhibition [4]	response [5]	inhibition [6]	response [7]	binding (% of control) [8]	efflux inhibition (fraction of control) [9]	inhibition [10]	differentiation response [11]
CCN(CC)CCNC(=O)c1cc(S(C)(=O)=O)ccc1OC	58.8	219% (inactive)	-1.79% (inactive)	88.3% (inactive)	4% (inactive)	4.46% (inactive)	-1.05% (inactive)	4.62% (inactive)	101% (inactive)	-0.28 (inactive)	5% (inactive)	-5.6% (inactive)
CN(C)CCOc1ccccc1Cc1ccccc1	69.2	210% (inactive)	23.6% (inactive)	85.8% (inactive)	4% (inactive)	-20.2% (inactive)	-8.22% (inactive)	-1.1% (inactive)	104% (inactive)	-0.13 (inactive)	14% (inactive)	-1.05% (inactive)
CN(C)CCCNc1ncnc2c1cnn2-c1ccccc1	70.3	336% (inactive)	16% (inactive)	94.4% (inactive)	-2% (inactive)	8.67% (inactive)	-0.95% (inactive)	1.69% (inactive)	97% (inactive)	0.12 (inactive)	12% (inactive)	23.2% (inactive)
CC(=O)/C=C/c1ccc(C)o1	62.2	175% (inactive)	5.03% (inactive)	95.6% (inactive)	-4% (inactive)	14.7% (inactive)	15.9% (inactive)	0.22% (inactive)	102% (inactive)	0.51 (active)	3% (inactive)	28% (inactive)
CC(=O)C1=C(NC(=O)c2ccc(C(F)(F)F)cc2)C[C@@H]2[C@H]1C2(C)C	60	129% (inactive)	-3.77% (inactive)	99% (inactive)	3% (inactive)	0.35% (inactive)	6.52% (inactive)	-6.14% (inactive)	101% (inactive)	0.28 (inactive)	-1% (inactive)	-17.7% (inactive)
CC(=O)N(CCC1(C(C)C)CCOC(C)(C)C1)Cc1ccco1 (stereo not given)	64.3	276% (inactive)	-16.8% (inactive)	94.3% (inactive)	-4% (inactive)	3.66% (inactive)	0.1% (inactive)	-0.44% (inactive)	105% (inactive)	-0.09 (inactive)	11% (inactive)	12.3% (inactive)
O=C(NCCc1cccc(F)c1)[C@@H]1CSC2c3ccccc3C(=O)N21 (stereo not given in full)	63.2	251% (inactive)	5.03% (inactive)	97.1% (inactive)	5% (inactive)	1.99% (inactive)	-1.7% (inactive)	0.26% (inactive)	101% (inactive)	0.12 (inactive)	7% (inactive)	2.4% (inactive)
CCOC(=O)c1cnc2ccc(C(=O)OC)cc2c1Nc1ccc2c(c1)OCCO2	63.9	266% (inactive)	0.59% (inactive)	99.1% (inactive)	6% (inactive)	-25.7% (inactive)	-8.06% (inactive)	-27.9% (inactive)	97.4% (inactive)	0.08 (inactive)	-2% (inactive)	-0.06% (inactive)
CC(C)COc1ccc(Cc2cnc(N)nc2N)cc1	63.9	226% (inactive)	3.67% (inactive)	97.9% (inactive)	0% (inactive)	5.88% (inactive)	59.5% (active)	-3.28% (inactive)	95.5% (inactive)	0.05 (inactive)	0% (inactive)	76% (active)
COc1ccc(C)cc1S(=O)(=O)Nc1ccc(F)cc1	64.5	172% (inactive)	5.61% (inactive)	98.8% (inactive)	1% (inactive)	0.44% (inactive)	2.42% (inactive)	-2.48% (inactive)	102% (inactive)	0.06 (inactive)	17% (inactive)	-3.11% (inactive)
COc1cc([C@@H]2c3cc4c(cc3[C@H](O)[C@H]3COC(=O)[C@H]23)OCO4)cc(OC)c1OC	63.2	180% (inactive)	38.9% (inactive)	99.1% (inactive)	7% (inactive)	22.7% (inactive)	-1.6% (inactive)	21% (active)	102% (inactive)	-0.13 (inactive)	7% (inactive)	-0.06% (inactive)
CN1CCN(C2=Nc3cc(Cl)ccc3Nc3ccccc32)CC1	61.7	222% (inactive)	31.2% (inactive)	84.7% (inactive)	-4% (inactive)	-25% (inactive)	9.21% (inactive)	6.59% (inactive)	102% (inactive)	0.04 (inactive)	-2% (inactive)	-5.97% (inactive)
CCOc1ccccc1Oc1coc2cc(OCC(=O)O)ccc2c1=O	63.5	156% (inactive)	1.44% (inactive)	111% (inactive)	10% (inactive)	-21.7% (inactive)	-11% (inactive)	5.03% (inactive)	106% (inactive)	-0.09 (inactive)	-2% (inactive)	-8.93% (inactive)
CCCCC[C@H](O)/C=C/[C@@H]1[C@@H](C/C=C\CCCC(=O)O)[C@@H](O)C[C@H]1O	60.4	106% (inactive)	-49.3% (inactive)	96.5% (inactive)	1% (inactive)	-3.9% (inactive)	-12.4% (inactive)	-1.19% (inactive)	98.8% (inactive)	0.045 (inactive)	1% (inactive)	-11.9% (inactive)
O=C1CCCCCN1Cc1ccccc1	62.4	208% (inactive)	3.67% (inactive)	97.2% (inactive)	7% (inactive)	-1.56% (inactive)	-4.78% (inactive)	5.84% (inactive)	101% (inactive)	-0.24 (inactive)	5% (inactive)	8.8% (inactive)
O=C(/C=C/c1ccco1)NCc1ccc2c(c1)OCO2	63	260% (inactive)	-3.16% (inactive)	101% (inactive)	0% (inactive)	-2.38% (inactive)	-3% (inactive)	1.08% (inactive)	94.7% (inactive)	0.19 (inactive)	8% (inactive)	-10.4% (inactive)
Cc1ccc2c(c1)C(O)(CC(=O)/C=C/C=C/c1ccccc1)C(=O)N2 (stereo not given)	63.9	759% (inactive)	-4.6% (inactive)	111% (inactive)	2% (inactive)	-0.9% (inactive)	4.01% (inactive)	-1.15% (inactive)	99% (inactive)	-0.26 (inactive)	-7% (inactive)	2.2% (inactive)
CC[n+]1ccc2cc(OC)c(OC)cc2c1Cc1ccc(OC)c(OC)c1	64	174% (inactive)	-10.5% (inactive)	98.6% (inactive)	2% (inactive)	-11.2% (inactive)	-12.4% (inactive)	-0.56% (inactive)	106% (inactive)	-0.09 (inactive)	6% (inactive)	-1.05% (inactive)
N=C1C(c2ccccc2)=C(O)CN1CCCO	58.1	157% (inactive)	2.3% (inactive)	91.2% (inactive)	3% (inactive)	-12.9% (inactive)	-7.8% (inactive)	-6.01% (inactive)	93.8% (inactive)	-0.06 (inactive)	12% (inactive)	-31.2% (inactive)
Cc1nc2ccccc2c(=O)n1N	64.8	160% (inactive)	5.03% (inactive)	95.7% (inactive)	-1% (inactive)	-0.52% (inactive)	-8.13% (inactive)	-5.43% (inactive)	106% (inactive)	0.15 (inactive)	6% (inactive)	58.4% (active)
CCCCC[C@H](O)/C=C/[C@@H]1[C@@H](C/C=C\CCCC(=O)O)[C@H]2CO[C@@H]1C2	59	192% (inactive)	-8.78% (inactive)	110% (inactive)	-1% (inactive)	-18.1% (inactive)	1.57% (inactive)	-0.38% (inactive)	101% (inactive)	0.08 (inactive)	-1% (inactive)	-10.9% (inactive)
NS(=O)(=O)c1cc2c(cc1C(F)(F)F)NCNS2(=O)=O	80.6	205% (inactive)	10.8% (inactive)	92.9% (inactive)	5% (inactive)	-9.47% (inactive)	1.9% (inactive)	1.35% (inactive)	101% (inactive)	-0.04 (inactive)	11% (inactive)	-3.02% (inactive)
Cc1ccc(C(=O)N2CC3(C(C)C)CN(C(=O)c4ccc(C)cc4)CC(C(C)C)(C2)C3=O)cc1	59.7	224% (inactive)	-30.5% (inactive)	97.1% (inactive)	3% (inactive)	24.4% (inactive)	14.1% (inactive)	-0.93% (inactive)	99.1% (inactive)	0.76 (active)	5% (inactive)	7.2% (inactive)
CCc1cc(=O)oc2cc(OCC=C(C)C)ccc12	66.7	297% (inactive)	26.9% (inactive)	89.5% (inactive)	6% (inactive)	1.45% (inactive)	-1.05% (inactive)	-0.58% (inactive)	103% (inactive)	-0.03 (inactive)	3% (inactive)	-18.4% (inactive)
COc1ccccc1-c1c(C(F)(F)F)oc2cc(OC(=O)c3ccc([N+](=O)[O-])cc3)ccc2c1=O	61.5	160% (inactive)	-1.97% (inactive)	49.2% (active)	2% (inactive)	-19.4% (inactive)	-4.55% (inactive)	1.11% (inactive)	99.3% (inactive)	0.04 (inactive)	1% (inactive)	-5.97% (inactive)
